Laboratory results taken from PubChem BioAssay AID1159580 (chemical genetic matrix, 2015).
Several values for one entry are separate records, joined by “and”; a condition that tells them apart may be missing. Identical values can stand only once. The campaign covered roughly 5,500 compounds. About 2,000 (36%) were called active. About 18% were inconclusive and are not listed. No stated cut-off is given here; in the data, active means normalized growth mostly below about 0.91 (no sharp cut-off); inconclusive means no clear call, values can overlap the other calls; inactive means mostly above about 0.92. This is one part of the list.

Experiment: chemical genetic growth profiling, strain panel (AID 1159580);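 further: tested at 20 µM; growth read once vehicle control cultures reached saturation at 30 °C; 1 = growth at the plate median or of vehicle wells; lower values mean less growth of the strain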
Settings: S. cerevisiae deletion strains, growth OD

Measured: normalized growth

O=[N+]([O-])O[C@H]1CO[C@H]2[C@@H]1OC[C@H]2O[N+](=O)[O-]
active: locus YGR252W, strain gcn5, active compounds read low 1.3 [resistant]
inactive: locus YAL013W, strain DEP1, active compounds read low 1.01 | locus YAL021C, strain ccr4, active compounds read low 0.993 | locus YAL026C, strain drs2, active compounds read low 1.01 | locus YAL030W, strain snc1, active compounds read low 1 | locus YBL061C, strain skt5, active compounds read low 1 | locus YBR009C, strain hhf1, active compounds read low 1 | locus YBR021W, strain FUR4, active compounds read low 1.01 | locus YBR023C, strain chs3, active compounds read low 0.984 | locus YBR171W, strain sec66, active compounds read low 0.993 | locus YBR229C, strain ROT2, active compounds read low 1.01 | locus YBR231C, strain swc5, active compounds read low 0.981 | locus YBR279W, strain paf1, active compounds read low 0.978 | locus YCL011C, strain gbp2, active compounds read low 0.99 | locus YCL016C, strain dcc1, active compounds read low 0.97 | locus YCL029C, strain bik1, active compounds read low 1.03 | locus YCL061C, strain MRC1, active compounds read low 0.985 | locus YCL069W, strain vba3, active compounds read low 0.999 | locus YCR088W, strain abp1, active compounds read low 0.985 | locus YDL005C, strain med2, active compounds read low 0.991 | locus YDL035C, strain GPR1, active compounds read low 1.03 | locus YDL040C, strain nat1, active compounds read low 0.999 | locus YDL074C, strain BRE1, active compounds read low 1.01 | locus YDL101C, strain DUN1, active compounds read low 1 | locus YDL134C, strain PPH21, active compounds read low 1.01 | locus YDL185W, strain tfp1, active compounds read low 1.01 | locus YDL192W, strain arf1, active compounds read low 1.02 | locus YDR001C, strain nth1, active compounds read low 0.991 | locus YDR069C, strain doa4, active compounds read low 1 | locus YDR101C, strain arx1, active compounds read low 0.989 | locus YDR137W, strain rgp1, active compounds read low 0.971 | locus YDR159W, strain sac3, active compounds read low 1.01 | locus YDR162C, strain NBP2, active compounds read low 1.02 | locus YDR195W, strain ref2 0.977 | locus YDR297W, strain sur2, active compounds read low 0.99 | locus YDR318W, strain mcm21, active compounds read low 1.05 | locus YDR334W, strain swr1, active compounds read low 0.991 | locus YDR335W, strain msn5, active compounds read low 0.995 | locus YDR388W, active compounds read low 1.02 | locus YDR392W, strain spt3, active compounds read low 0.91 | locus YDR502C, strain sam2, active compounds read low 1.03 | locus YEL003W, strain gim4, active compounds read low 1 | locus YEL037C, strain rad23, active compounds read low 0.995 | locus YEL061C, strain CIN8 (second series), active compounds read low 0.99 | locus YEL061C, strain CIN8, active compounds read low 1.01 | locus YER015W, strain faa2, active compounds read low 1.01 | locus YER016W, strain bim1, active compounds read low 1 | locus YER110C, active compounds read low 1.02 | locus YER111C, strain swi4, active compounds read low 0.979 | locus YER155C, strain BEM2 (second series), active compounds read low 0.998 | locus YER155C, strain BEM2, active compounds read low 1.01 | locus YER167W, strain BCK2, active compounds read low 1.02 | locus YFR010W, strain ubp6, active compounds read low 1 | locus YGL078C, strain dbp3, active compounds read low 1.02 | locus YGL086W, strain mad1, active compounds read low 1.01 | locus YGL167C, strain pmr1, active compounds read low 1 | locus YGL173C, strain kem1, active compounds read low 1 | locus YGL227W, strain vid30, active compounds read low 0.986 | locus YGL240W, strain doc1, active compounds read low 0.988 | locus YGL248W, strain PDE1, active compounds read low 0.999 | locus YGL253W, strain hxk2, active compounds read low 1.01 | locus YGR078C, strain PAC10, active compounds read low 1.03 | locus YGR135W, strain pre9, active compounds read low 1.04 | locus YHR013C, strain ard1, active compounds read low 0.971 | locus YHR027C, strain rpn1, active compounds read low 0.998 | locus YHR030C, strain SLT2, active compounds read low 1.01 and 0.95 | locus YHR079C, strain IRE1 (second series), active compounds read low 1.02 | locus YHR079C, strain IRE1, active compounds read low 0.956 | locus YHR094C, strain hxt1, active compounds read low 1.02 | locus YHR129C, strain ARP1, active compounds read low 1.01 | locus YHR142W, strain chs7, active compounds read low 0.991 | locus YHR200W, strain rpn10, active compounds read low 1.02 | locus YIL066C, strain RNR3, active compounds read low 1.02 | locus YIL073C, strain SPO22, active compounds read low 1.06 | locus YIL125W, strain kgd1, active compounds read low 1.01 | locus YIR030C, strain dcg1, active compounds read low 1.01 | locus YJL092W, strain hpr5, active compounds read low 0.999 | locus YJL095W, strain BCK1 (second series), active compounds read low 0.992 | locus YJL095W, strain BCK1, active compounds read low 1.01 and 0.925 | locus YJL115W, strain asf1, active compounds read low 0.991 | locus YJL129C, strain trk1, active compounds read low 0.991 | locus YJL134W, strain LCB3, active compounds read low 1.02 | locus YJL154C, strain vps35, active compounds read low 0.998 | locus YJL164C, strain tpk1, active compounds read low 0.988 | locus YJL166W, strain qcr8, active compounds read low 0.984 | locus YJL168C, strain set2, active compounds read low 1 | locus YJL187C, strain SWE1 (second series), active compounds read low 1.01 | locus YJL187C, strain SWE1, active compounds read low 1
